This is a sample that favours compounds with a hit; in the whole collection about 7.6% have one here.
Giardia kill = kills Giardia lamblia. Giardia lamblia trophozoite viability. activity change, % at 7.66 µM, hits read low. hit rate 0.15% among 340,000. AID 540267; in the data active = activity change below about -80%; inconclusive = between about -30% and that limit;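 also: parasites exposed to compound for two days anaerobically before the ATP read; % is scaled to controls: 0 for no effect and ±100 for the full control effect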
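Trophozoite viability was measured as ATP-dependent luminescence, read 15-30 min after reagent addition. Before that, parasites at 100 cells/well were exposed to compounds for 48 h, anaerobically, at 37 deg C.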
BRCA1 expr act = BRCA1 expression activation; MCF7-BRCA1-FFLuc reporter, luminescence, 48 h; response scale: scaled: vehicle 0%, 10 µM genistein 100%; Potency, µM (series often up to 46.1 µM), for inactives: top-dose activation, actives largely listed as activators; hit rate 1.1% among 380,000; AID 624202; also: potency is read from the fitted curve at half-maximal effect; nearly all actives have a fitted effect of over 80% in size
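Using MCF7 cells harboring a BRCA1 firefly luciferase reporter, plated 2 h before compound pinning, the screen measured luminescence after 48 h incubation. Responses were normalized to DMSO and 10 microM genistein, then fitted for concentration-effect.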
ELG1 DNA repair = inhibitors of ELG1-dependent DNA repair in HEK293T cells | HEK293T ELG1-luciferase reporter, luminescence, 16 h; DNA damage induced by 5-fluorouridine | Potency, µM (doses to about 46.1 µM), without a hit: at the top dose activity change, negative = inhibition, hits mostly inhibitors | hit rate 2.3% among 330,000 | AID 504467; also: potency is read from the fitted curve at half-maximal effect; % is scaled to controls: 0 for no effect and ±100 for the full control effect; nearly all actives have a fitted effect of over 55% in size
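HEK293T cells expressing luciferase-tagged ELG1 (2,000/well) received 5-Fluorouridine plus compound or DMSO for 16 hr at 37 °C. Luciferase was read by ONE-Glo luminescence after 30 min at room temperature.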
p53 reactivator = mutant p53 re-activation in reporter cells; Potency, µM (highest dose often 92.2 µM), inactives show at the top dose activity change, positive = activation, actives largely listed as activators; hit rate 0.063% among 320,000; AID 504706; H1299 p53-A138V BP100-luciferase reporter, luminescence, 24 h; also: potency is read from the fitted curve at half-maximal effect; % of control where 0% means no effect; nearly all actives have a fitted effect of over 45% in size
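H1299 (p53-null), stable ts p53-A138V + BP100-Luc; 1000 cells/well, Opti-MEM/10% FBS; cpd 4 pt, 1:5; 24 h, 37 deg C, 5% CO2; detection reagent 10 min RT; luminescence.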
VP16 counter = inhibits Gal4-VP16 luciferase reporter, ROR gamma counter-screen; Drosophila S2 Gal4-VP16 UAS-luciferase, luminescence, 20 h; Potency, µM (highest dose often 53.6 µM), without a hit: at the highest dose activity, negative = inhibition, hits mostly inhibitors; hit rate 3.5% among 310,000;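 also: Gal4-VP16 expression switched on by copper sulfate through the metallothionein promoter; potency is read from the fitted curve at half-maximal effect; % is scaled to controls: 0 for no effect and ±100 for the full control effect; nearly all actives have a fitted effect of over 50% in size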
RORgamma inh = inhibitors of mouse ROR gamma transcriptional activity; Drosophila S2 Gal4-RORgamma UAS-luciferase reporter, 20 h; Potency, µM (top dose mostly 53.6 µM), without a hit: top-dose activity change, negative = inhibition, most hits filed as inhibitors; hit rate 5.4% among 310,000; AID 2551; also: potency is read from the fitted curve at half-maximal effect; % is scaled to controls: 0 for no effect and ±100 for the full control effect; nearly all actives have a fitted effect of over 60% in size
Target sequence (P51450 whole entry, looked up, the tested form may be a part): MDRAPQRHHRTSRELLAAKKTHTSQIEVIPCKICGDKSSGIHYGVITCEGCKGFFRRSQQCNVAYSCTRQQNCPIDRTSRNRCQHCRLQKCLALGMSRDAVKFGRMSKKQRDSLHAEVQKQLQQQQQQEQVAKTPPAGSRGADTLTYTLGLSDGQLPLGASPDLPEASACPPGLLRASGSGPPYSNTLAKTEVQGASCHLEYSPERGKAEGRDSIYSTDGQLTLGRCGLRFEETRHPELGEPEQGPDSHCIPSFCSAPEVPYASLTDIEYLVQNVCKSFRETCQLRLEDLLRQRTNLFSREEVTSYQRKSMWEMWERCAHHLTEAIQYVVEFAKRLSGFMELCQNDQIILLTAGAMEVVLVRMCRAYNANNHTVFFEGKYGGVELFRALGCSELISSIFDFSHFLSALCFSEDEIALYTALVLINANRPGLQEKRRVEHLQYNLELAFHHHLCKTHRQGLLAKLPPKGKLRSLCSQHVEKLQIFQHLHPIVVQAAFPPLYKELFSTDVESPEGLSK
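Read-out: Photinus luciferase luminescence; inhibitors lower reporter signal. Insect Schneider cells with Gal4-ROR gamma fusion under metallothionein promoter, UAS reporter; 700 uM final copper sulfate induction, 20 hr, ambient temperature.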
Active calls of the source: *; ? = inconclusive; . = no result given; [ ] = remark or other dose. Unless noted, calls follow the shape of the dose curve; as a rule, active = well fitted curve in the direction sought with a large enough effect; inconclusive = small, poorly fitted or top-dose-only effect, or another doubt; inactive = no such curve, though single readings can be large; an effect the other way counts as inactive or inconclusive.

SMILES | Giardia kill | BRCA1 expr act | ELG1 DNA repair | p53 reactivator | VP16 counter | RORgamma inh
CN=c1c([N+](=O)[O-])nn(-c2ccc3c(c2)OCCO3)n1O | ? | 16.2% | ? | 8.6% | -22.1% | 29.9%
O=C(Nc1ccccc1)OCc1cc(-c2ccccc2Cl)on1 | 7.4 | 8.91µM* | ? | ? | 4.1% | ?
CC(=O)NC(c1ccc(C)cc1)c1cc([N+](=O)[O-])c2cccnc2c1O (configuration not stated) | 7.5 | -106.0% | ? | 8.7% | 3.98µM* | 2.82µM*
CNC(=S)Nc1cccc(S(=O)(=O)NCc2ccco2)c1 | 19.8 | -3.1% | -16.4% | -5.8% | . | .
Cc1cc(OC(C)C(=O)Nc2cccnc2)ccc1Cl (configuration not stated) | -10.5 | 11.6% | -5.0% | -4.0% | -11.3% | 22.4%
CC(=O)Nc1ccccc1-c1cccc2nccn12 | . | 13.2% | . | . | . | .
N#CCC(=O)N/N=C\c1ccccc1OC/C=C/c1ccccc1 | -2.5 | 2.51µM* | ? | ? | -1.7% | 0.8%
O=C(Nc1ncccc1O)c1ccc(Oc2ccccc2)cc1 | 10.3 | 74.0% | ? | ? | 14.1µM* | ?
Cc1ccc(NC2=NCC(Cc3ccc(Br)cc3)S2)cc1 (configuration not stated) | 8.2 | -20.0% | -4.2% | -3.5% | ? | 12.6µM*
CCc1n[nH]c(=S)n1/N=C/c1ccccn1 | -7.4 | 8.6% | 7.2% | 2.3% | -2.9% | 2.3%
Cc1cccc(Nc2cc(Cl)nc(SCC(=O)O)n2)c1C | . | . | . | . | 1.1% | -2.7%
Clc1cc(Cl)c(OCC#CI)cc1Cl | . | . | . | . | 5.62µM* | 7.08µM*
O=C(N/N=C/c1cccc([N+](=O)[O-])c1)c1cccc2cc[nH]c12 | 9.4 | -16.0% | -7.4% | 7.5% | 1.7% | -0.8%
O=C1CS/C(=N/N=C\c2ccn[nH]2)N1 | 8.6 | -15.2% | -15.8% | -3.7% | ? | 10µM*
Cc1ccc(C(=O)NNC2=NCCC2)cc1 | 6.8 | -6.4% | -1.4% | -0.4% | 17.8µM* | 10µM*
CN1/C(=C\C(=O)COC(=O)CNC(=O)c2ccc3ccccc3c2)C(C)(C)c2ccccc21 | -9.0 | 3.5% | -15.0% | -5.5% | ? | ?
CC(C)N1C(=O)S/C(=C\c2ccc(-c3ccc(Cl)c(C(=O)O)c3)o2)C1=O | 23.2 | ? | ? | ? | 2.51µM* | ?
O=C(c1ccc(S(=O)(=O)Nc2ccc(F)cc2)cc1)N1CCN(C(=O)c2ccco2)CC1 | 0.2 | -31.1% | ? | 0.3% | 20µM* | -27.9%
CCOC(=O)c1sc(N2N=C(C)/C(=C\c3ccc(OCC(=O)OC)cc3)C2=O)nc1C | -15.7 | -15.3% | ? | 11.1% | ? | 8.91µM*
COCCCNC(=S)N/N=C/c1ccc2c(c1)OCO2 | 22.5 | -2.5% | ? | -1.0% | ? | 5.62µM*
O=C(N/N=C/c1ccco1)c1cc(-c2ccc3ccccc3c2)n[nH]1 | -20.7 | 1.2% | -3.4% | -3.6% | ? | ?
Cc1ccc(S(=O)(=O)c2cc3c(=O)n4ccccc4nc3n(Cc3ccco3)c2=N)cc1 | -13.0 | -23.7% | -10.0% | -5.1% | -2.9% | -6.6%
Cc1ncc([N+](=O)[O-])n1CCOC(=O)NC(NCc1ccccc1)C(Cl)(Cl)Cl (configuration not stated) | ? | 1.6% | -5.5% | -3.7% | -6.4% | 16.0%
Oc1ccc(N=Nc2ccc3c(c2)OCCO3)c(O)c1 | 1.3 | 30.2% | ? | ? | 10µM* | 8.91µM*
COC(=O)CCCC1=CC2=C(c3ccccc3)C(=O)C(C)(OC(=O)C3CCCC3)C(=O)C2=CN1CC1CC1 (configuration not stated) | -13.0 | -15.9% | ? | 1.8% | -8.2% | 30.3%
SMILES | Giardia kill | BRCA1 expr act | ELG1 DNA repair | p53 reactivator | VP16 counter | RORgamma inh
Cc1ccc2nc(-c3ccc(O)c(O)c3)cn2c1 | ? | -64.2% | ? | -5.2% | ? | 3.6%[1.91 µM]
O=C(O)c1cc(Cl)c(Cl)cc1C(=O)N1CCCC1 | -90.8* | -14.8% | 0.9% | -0.4% | . | -4.3%[0.365 µM]
CCCNC(=O)c1ccc(N2CCC3(CC2)CC(c2ccccc2)=NO3)c(NC(=O)c2ccco2)c1 | -7.5 | 0.0% | 5.8µM* | 10.0% | -6.0% | 32.8%
Cc1ccc(C2=Nc3cccnc3C(c3ccccc3)=NN2)cc1 | -15.6 | 6.31µM* | ? | 12.4% | 11.1% | -4.7%
CC(=O)c1ccc(OC2(C)CCN(CCOc3ccc(C)cc3)C2)cc1 (configuration not stated) | . | 5.2% | . | . | . | .
O=C(Cc1cccs1)NCc1ccco1 | -1.3 | 8.9% | 13.2% | 4.0% | 15.4% | 20.7%
CCOC(=O)C(NC(=O)c1ccc(F)cc1)(Nc1sc2c(c1C(N)=O)CCC2)C(F)(F)F (configuration not stated) | ? | -3.9% | -16.7% | -11.7% | -4.3% | -11.3%
C=C(C)COc1ccc(-c2[nH]ncc2Oc2ccccc2OC)c(O)c1 | -6.6 | -32.3% | . | . | ? | 11.2µM*
O=S(=O)(c1ccc(NC(=S)N2CCN(c3ccc(O)cc3)CC2)cc1)N1CCOCC1 | -4.2 | -17.9% | 8.2µM* | -3.4% | -4.4% | 34.7%
CCn1c(SCc2ccccc2Cl)nc2nc3c(cc2c1=O)CCCC3 | 17.7 | -62.1% | ? | 9.3% | ? | 11.2µM*
Fc1ccc(-c2nnc(NC3=NCCCCC3)o2)cc1 | ? | -83.4% | ? | -28.2% | ? | 2.82µM*
Cc1cccc(NC2=NC(=S)N(CC#N)C23CCCCC3)c1 | -12.6 | -5.7% | 5.1% | 8.2% | ? | 11.2µM*
CC(C)NC(=S)N(C)C1(c2ccccc2Cl)CCCCC1=O (configuration not stated) | 10.5 | 2.0% | -0.2% | -3.3% | -11.0% | -11.1%[10 µM]
COc1ccc(-c2csc(NC(=O)CC(C)C)n2)cc1 | -5.1 | 8.91µM* | ? | ? | 1.6% | ?
CCCCn1nnc(NC(=S)NC(=O)c2cccs2)n1 | 6.2 | 22.6% | ? | ? | 1µM* | 1.12µM*
COCC(=O)N/N=C\c1cccc(OC)c1OC/C=C/c1ccccc1 | 13.4 | -34.0% | ? | -20.1% | ? | 12.6µM*
COc1ccccc1NC(=O)NNC(=O)c1ccc2c(c1)NC(=O)C(C)(C)O2 | 46.2 | -28.8% | -21.5% | 0.8% | 0.5% | -9.3%
Cc1ccccc1OCCOC(=O)c1cc(S(=O)(=O)N2CCOCC2)ccc1C | . | 0.5% | . | . | . | .
Cc1c(Cl)cccc1NC(=S)NCCc1ccc(C(F)(F)F)cc1 | 7.8 | -7.7% | ? | -4.1% | ? | 2.51µM*
C=CCn1c(O)c(N=NC(=S)Nc2ccccc2F)c2ccccc21 | -1.9 | -49.7% | 6.51µM* | 11.8% | 1.78µM* | 0.794µM*
Cc1ccc(-c2nc(-c3ccncc3)no2)cc1 | -3.0 | ? | ? | ? | ? | 14.1µM*

High-throughput results (PubChem BioAssay)
